Experimental data reported in PubChem BioAssay AID493005 (National Center for Advancing Translational Sciences (NCATS), 2010).
Among all 340,000 compounds or so, fewer than 10 were called active. Calls follow the shape of the dose curve; as a rule, active = well fitted inhibition curve with a large enough effect in the main read-out, with a control signal flat (not every such curve was filed as active); inconclusive = small, poorly fitted or top-dose-only effect, or effect the other way, or a change in a side signal; inactive = no such curve, though single readings can be large or run the other way. Not all results are given here.

What follows are compounds tested against Tumor susceptibility gene 101 protein (Homo sapiens) (UniProt Q99816) (assay: qHTS Assay for Iinhibitors of HIV-1 Budding by Blocking the Interaction of PTAP/TSG101). Conditions: Fluorescence polarization, FITC-PTAP peptide / Tsg101 binding; series mostly up to 115 µM; activity change, negative = inhibition: at the top concentration.
Text: NIH Molecular Libraries Probe Production Network [MLPCN] NIH Chemical Genomics Center [NCGC] MLPCN Grant: 1 R03 MH087464-01A1 PI Name: Dr. Eric Freed, NCI NCGC Assay Overview: Stages of the HIV-1 replication cycle, specifically virus assembly and release, provide underexploited targets for the development of novel antiviral inhibitors. The late stages of HIV-1 replication are mediated by the Gag precursor protein, Pr55Gag. Expression of Pr55Gag is both necessary and sufficient for the production of virus-like particles from Gag-expressing cells. The Gag protein hijacks key host proteins involved in endocytic machinery of the host cell to promote endosomal processing and viral budding. The budding process requires a direct interaction between a […] (PTAP) motif in the p6 domain of Gag and the cellular endosomal sorting protein known as Tsg101. In this way, the Gag PTAP motif promotes the host cells to recruit viral particles to the plasma membrane where the new viral particles are released, effectively turning the host cells into viral factories. A fluorescence anisotropy assay has been developed to quantitatively measure the PTAP-Tsg101 interaction which can be used to screen for inhibitors of this interaction.
NCGC Assay Protocol Summary: Two uL of the Tsg101 binding domain in buffer (10 mM HEPES pH 7.5; 0.15 M NaCl, 0.01% Tween 20; 3 mM EDTA;0.1 mM TCEP) was dispensed into Greiner black MB 1536-well plates (final concentration 10 uM). Then, 23 nL of compounds or DMSO were delivered to each well using a pin tool. Finally, 2 uL of a FITC-labeled peptide containing the PTAP motif (1) in the same buffer was dispensed (50 nM final concentration) and the binding was allowed to proceed for 20 min. at r.t. Fluorescent polarization was determined using FITC excitation and polarized emission filters on a Perkin Elmer Viewlux. Keywords: Tsg101, PTAP, Gag, HIV, fluorescent polarization, MLSMR, MLPCN, NIH Roadmap, qHTS, NCGC
Also: % of control where 0% means no effect.

Tumor susceptibility gene 101 protein (Homo sapiens), sequence (Q99816 whole entry, looked up): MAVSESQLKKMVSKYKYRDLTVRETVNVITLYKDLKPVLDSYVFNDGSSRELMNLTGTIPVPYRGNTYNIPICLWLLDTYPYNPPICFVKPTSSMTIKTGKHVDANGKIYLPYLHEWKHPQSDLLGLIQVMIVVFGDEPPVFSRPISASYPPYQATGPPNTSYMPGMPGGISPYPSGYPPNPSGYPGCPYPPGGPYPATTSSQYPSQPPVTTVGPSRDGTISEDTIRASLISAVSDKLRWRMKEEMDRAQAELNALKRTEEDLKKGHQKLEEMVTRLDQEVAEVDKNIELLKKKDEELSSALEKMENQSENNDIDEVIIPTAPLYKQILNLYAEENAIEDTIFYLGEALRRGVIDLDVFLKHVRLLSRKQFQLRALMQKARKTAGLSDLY

Activity change, negative = inhibition, inactive:
Cc1nc2ccc(N)nc2nc1C -0.53%
C/C(=N\NC(=O)OC(C)(C)C)c1ccc[nH]1 -1.18%
O=C(CCN1C(=O)[C@H]2CC=CC[C@H]2C1=O)NCc1nc(-c2ccccc2)no1 -6.22%
CCc1nnc(NC(=O)CSc2nnc(COc3ccc(C#N)cc3)n2-c2ccccc2)s1 -10.6%
CCN(CCn1cccn1)Cc1cn[nH]c1-c1ccc(OC)cc1F 0.565%
CC1CN(Cc2nc3c(c(=O)n(C)c(=O)n3C)n2Cc2cccc(Cl)c2)CC(C)O1 (stereo not given) -3.91%
O=C(c1ccc(C(F)(F)F)cc1)C1CCCN(C(=O)c2csnn2)C1 (stereo not given) -0.106%
CN1CCC(N(C)C(=O)c2ccc(Cl)c(S(=O)(=O)Nc3ccc(Cl)cc3)c2)CC1 -3.3%
O=C(C[C@H]1C/C=C\C[C@@H](NC(=O)OCC2c3ccccc3-c3ccccc32)C(=O)O[C@@H](c2ccccc2)CNC1=O)N[C@H](CO)Cc1ccccc1 -5.62%
COc1cc(/C=C/c2ccc(/C=C/c3cc(OC)c(OC)c(OC)c3)cc2)cc(OC)c1OC -1.32%
CCOC(=O)c1ccc2[nH]c3c(c2c1)CCCC3NC=O (stereo not given) -3.47%
CCN1CCN(C(=O)Cn2nc(C)n3c(cc4c(OC)cccc43)c2=O)CC1 -6.31%
O=C(NCc1nnc(SCC(=O)N2CCC(Cc3ccccc3)CC2)o1)c1ccco1 -0.997%
CCN(CC)S(=O)(=O)c1ccc2[nH]c(=O)cc(C(=O)N(C)C3CCS(=O)(=O)C3)c2c1 (stereo not given) -4.05%
O=C(C1CCCO1)N(c1ccc(F)cc1)C1C=CS(=O)(=O)C1 (stereo not given) 0.363%
O=C(NCc1ccccc1)c1cccc(NC(=O)C2CCCCC2)c1 -6.8%
c1ccc(-c2nccc(-c3ccc(-n4cnc5ccccc54)cc3)n2)nc1 -1.99%
CCC(C)Sc1nc(C)nc2c1c(=O)n(C)c(=O)n2C (stereo not given) 0.253%
CCN(CC)C(=O)CSc1nc2ccccc2n1CC(=O)N1CCN(c2ccccc2OC)CC1 0.875%
CCOc1ccccc1NC(=S)C(=C([O-])c1ccc2c(c1)OCCO2)[n+]1ccc(CC)cc1 3.72%
O=C(CSc1nnc(-c2cccs2)n1Cc1ccco1)c1ccc2c(c1)OCO2 -3.06%
COC(=O)c1ccc(NC(=O)CSc2nncc3ccc(OC)c(OC)c23)cc1 -2.76%
Cc1noc(C)c1C(=O)NCCc1ccc(S(N)(=O)=O)cc1 -0.805%
O=C(CN1CCN(c2ccc(O)cc2)CC1)Nc1ccc(-c2ccccc2)cc1 -0.657%
CCN(C(=O)COC(=O)c1c(C)nn(-c2ccccc2)c1Cl)c1c(N)n(Cc2ccccc2)c(=O)[nH]c1=O -1.46%
COc1cccc(-c2nn(-c3ccccc3)cc2/C=C(\C#N)C(=O)NCCCn2ccnc2)c1 -4.69%
Nc1c(-c2cccc(Cl)c2)cnn1-c1cccc([N+](=O)[O-])c1 -1.6%
COc1ccc(CN2C(=O)CC(Cc3ccc(C)cc3)C2=O)cc1OC (stereo not given) 0.513%
C/C(=N\N=C(N)N)c1ccc(Cl)cc1 -1.16%
CC(C)Oc1ccc(C2NC(=O)NC2=O)cc1 (stereo not given) -6.43%
COC(=O)C1(S(=O)(=O)C2(C(=O)OC)CCCC2)CCCC1 0.594%
C=CCOC(=O)C1=C(C)N=C2SCCC(=O)N2C1/C=C/c1ccccc1OC (stereo not given) -5.89%
Cc1ccc(N(C(=O)CC2NC(=O)NC2=O)C2(C(=O)NC3CCCC3)CCCCC2)cc1 (stereo not given) -3.36%
O=S(=O)(NCCS(=O)(=O)N1CCN(c2ccccc2)CC1)c1ccc(F)cc1 -5.23%
Fc1ccc(-n2c(Cc3ccccc3)nnc2SCc2nc(-c3ccc(Cl)cc3)no2)cc1 -5.49%
N/C(=N\OC(=O)CCc1ccccc1)c1ccc(Cl)cc1 -1.88%
O=C(CN1CCN(Cc2ccccc2)CC1)NC(c1ccccc1)c1ccccc1 -0.0932%
O=C(O)c1[nH]c2ccccc2c1C(c1cccc(O)c1)c1c(C(=O)O)[nH]c2ccccc12 -5.64%
COCCCNCC(=O)Nc1sc(C)c(C)c1C(=O)OC 0%
CCn1c(SCC(=O)NC2=NCCS2)nnc1C(C)NC(=O)c1ccccc1F (stereo not given) -2.35%
Cc1ncc([N+](=O)[O-])n1CCOC(=O)c1ccc(Br)cc1 -6.42%
CC(C)(C)C(=O)Nc1cccc(-c2ccc[nH]2)n1 -4.49%
O=C(C/C(=N\NC(=O)c1ccccc1Br)C(F)(F)F)c1cccs1 -4.3%
COC(=O)[C@@]12CCCN1[C@H](c1ccc(-c3ccc(F)cc3)c(OC)c1)[C@H]1C(=O)N(C)C(=O)[C@H]12 -0.523%
C=C1c2c(Cl)ccc(O)c2C(O)=C2C(=O)[C@]3(O)C(O)=C(C(N)=O)C(=O)[C@@H](N(C)C)[C@@H]3[C@@H](O)C12 (stereo not given in full) -1.33%
Cc1ccc(C)c(OCCC(=O)OCC(=O)NC(=O)NCc2ccccc2)c1 -1.56%
COc1ccc(NC(=O)CSc2ccc(-c3ccco3)nn2)c(OC)c1 -8.49%
COC(=O)[C@]1(C)CCC[C@@]2(C)C3CC[C@]4(OC(C)=O)C[C@@]3(CCC21)CC4=NO (stereo not given in full) -6.61%
COc1ccc(C(=O)CCc2ccccc2O)c(OC)c1 0.644%
Cc1ccc(CNC(=O)CCC(=O)N2CC(C)Sc3ccccc32)cc1 (stereo not given) -0.171%
Cc1cc(C)cc(NC(=O)N2CCC(NC(=O)c3ccc(F)cc3)CC2)c1 -0.34%
Cc1ccc(CCCOC(=O)C[N+]2(C)CCCCC2)cc1 -0.238%
Cc1noc(C)c1S(=O)(=O)N1CCCC(C(=O)Nc2nccs2)C1 (stereo not given) -2.7%
CCCCNC1(C#N)CCN(Cc2ccccc2)CC1 -0.662%
O=C(NNC(=S)NCCCN1CCOCC1)c1ccncc1 -0.889%
CCOc1cc(CN2CCCC(CO)(Cc3ccc(F)cc3F)C2)ccc1OC (stereo not given) -0.505%
Cc1ccc2c(C)c(C(=O)N(C)CCC3CCCCO3)oc2c1C (stereo not given) -7.71%
CN(C)C(=O)c1ccc2c(c1)C1C3CCC(C3)C1C(c1ccccc1)N2 (stereo not given) -5.45%
O=C(CCC1CCCC1)N=C1SC2CS(=O)(=O)CC2N1Cc1ccccc1 (stereo not given) -1.15%
Cc1ccc(CN(N=Nc2nonc2N)c2nonc2N)c(C)c1 -0.109%
Cc1ccc(C(=O)O)cc1N1C(=O)CCCC1=O -3.92%
Cc1ccc(CN2CCN(c3ccccc3Cl)CC2)o1 -5.99%
CCCC(=O)Nc1nnc(CC(=O)OCC)s1 0.641%
COc1ccc(CCNCc2c(-c3ccccc3)n(C)c3ccccc23)cc1 -3.78%
COc1ccc(F)cc1S(=O)(=O)N1CCCCC1 -9.49%
O=[N+]([O-])c1ccc(C=Nc2ccc(Cl)cc2Cl)s1 -15%
CCOC(=O)c1nnn(-c2nonc2-n2cccc2)c1CN1CCC(C(=O)OCC)CC1 -0.451%
C=CCc1cccc2cc(C(=O)Nc3ccc(NC(C)=O)cc3)c(=O)oc12 1.25%
CCOC(=O)[C@@H]1[C@H]2COc3cc(OC)ccc3[C@H]2N2C(=O)N(c3ccc(F)cc3)C(=O)[C@]12C 0.494%
O=C(Cc1ccccc1)Nc1c(Cl)ccc2nsnc12 0.701%
CC(=O)c1ccc(NC(=O)C2CC(=O)Nc3nc4ccccc4n32)cc1 (stereo not given) 0.727%
CCOc1ccc(NC(=O)C/C(C)=N/NC(=O)Cc2cccs2)cc1 -5.5%
CN(CC(=O)NCCN1CCOCC1)S(=O)(=O)c1ccc(F)cc1 -0.493%
C/C(=N\NC(=O)CCn1nc(C)cc1C)C(C)(C)C -0.95%
O=C(Cc1ccc(NC(=O)C2CCCN(C(=O)CCc3ccccc3)C2)cc1)Nc1ccc(C(=O)N2CCOCC2)cc1 (stereo not given) -0.0955%
COc1ccc(-c2nc3c(s2)CCc2onc(-c4ccc(OC)cc4)c2-3)cc1 -0.28%
CC(=O)Nc1ccc(S(=O)(=O)N(CCc2ccccc2)CC(=O)N/N=C/c2ccc(C(=O)O)cc2)cc1 -6.47%
COc1cc(Cl)ccc1OCc1cc(C(=O)N(C)CCc2c(C)n[nH]c2C)no1 0.863%
CC(C)C[C@H](NC(=O)C1CC(=O)N(c2ccc3c(c2)OCCO3)C1)C(=O)NC1CCCC1 (stereo not given in full) 2.95%
COc1ccc(Cl)cc1NC(=O)CN(C)C(=O)CCCc1c[nH]c2ccccc12 -4.62%
CC(C)CC(CC(C)C)=NNC(=O)c1ccc(CSc2nncn2C)cc1 -0.775%
O=C(c1cc(-c2ccco2)nc2ccccc12)N(Cc1nnc(-c2ccc(Cl)cc2)o1)C1CC1 0.193%
CN(CC(=O)Nc1ccc(Cl)c(C(F)(F)F)c1)C(=O)CCC(=O)c1ccccc1 -4.75%
Cn1ncc(N2CCN(S(=O)(=O)c3ccc(Br)cc3)CC2)c(Cl)c1=O 1.01%
CC(C)OP(=O)(OC(C)C)C(Nc1ccccc1)c1cccc([N+](=O)[O-])c1 (stereo not given) -3.25%
CC(=O)N(c1ccc2oc(=O)sc2c1)S(=O)(=O)c1ccc(C)cc1 -5.77%
Clc1ccc(C[n+]2cc(-c3ccc(Cl)cc3)n3c2CCC3)cc1 0.956%
COC(=O)[C@@H]1C[C@@]2(O)[C@@H](O)[C@@H](O)[C@@H](O)C[C@H]2N1Cc1ccc(C)s1 0.0295%
COc1ccccc1NS(=O)(=O)c1ccc(C)c(C(=O)NNC(=O)c2csc(N3CCOCC3)n2)c1 -8.59%
CC(=O)OC1CCC2C3CCC4=C(CC(F)C(=O)C4)C3CCC12C (stereo not given) 0.416%
Cc1ccc(S(=O)(=O)N2CCCC2C(=O)NCc2ccco2)cc1 (stereo not given) -4.52%
CS(=O)(=O)N1CCCC(C(=O)N2CCOCC2)C1 (stereo not given) -5.04%
CCCN1C(=O)C(NC(C)=O)c2cc(OC)ccc21 (stereo not given) -3.66%
O=C(NC1CCCC1)C(c1ccc(N2CCOCC2)cc1)N(C(=O)c1ccco1)c1ccccc1F (stereo not given) 1.97%
O=C(Nc1ccccc1-c1nnn(CC(=O)N2CCCc3ccccc32)n1)c1cccc(Cl)c1 -0.614%
CC(C)C(O)C1CCN(Cc2nc(Cc3ccccc3Cl)no2)CC1 (stereo not given) 0.208%
O=C(Nc1ccc2c(c1)nc1n2CCCCC1)c1cc(S(=O)(=O)N2CCOCC2)ccc1Cl -2.8%
C=CCn1c(COc2ccc(F)cc2)nnc1SCC(=O)Nc1cccc(S(N)(=O)=O)c1 0.597%
CCc1c(O)nc(SCC(=O)Nc2ccccc2)n(C(C)CC)c1=O (stereo not given) -0.227%
COc1cc(OC)cc(C(=O)NNC(=O)Cc2cccs2)c1 -8.25%
